Reference: PubChem BioAssay (NCI)
About 79,000 compounds went through this panel and 15% of them were active in at least one assay; those are over-represented in the sample as a whole. The source made the active and inactive calls. No stated cut-off is given here; in the data, active means growth inhibition above about 70%; inactive means the rest. Residues, ends and D or L forms follow the SMILES beside them. *: point of attachment. Fmoc = O=C(OCC1c2ccccc2-c2ccccc21)*; Boc = CC(C)(C)OC(=O)*

Assay: NCI Yeast Anticancer Drug Screen. Data for the bub3 strain (AID 167)
Details: S. cerevisiae bub3 mutant strain, at 11.0 µM, stronger effect = higher value
How it was run: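 Screening used yeast with an engineered genetic alteration affecting cell cycle control. Compound-exposed cultures were compared with vehicle cultures, and reduced growth was taken as inhibition.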

Q: For CC(C)C(=O)CC(Sc1ccc(N)cc1)c1ccccc1 (stereo not given), which growth inhibition is on record?
A: 90% (active)

Q: For CC(C)OP(=O)(OC(C)C)/C(Cl)=N/Nc1ccc([N+](=O)[O-])cc1, which growth inhibition is on record?
A: 86% (active)

Q: Which growth inhibition does the source give for O=[N+]([O-])c1cc(Cl)ccc1S(=O)(=O)c1ccc(Cl)cc1[N+](=O)[O-] here?
A: 80% (active)

Q: Which growth inhibition does the source give for CCCCCCNCCCNc1c2cc(OC)ccc2nc2cccc([N+](=O)[O-])c12 here?
A: -18% (inactive)

Q: Which growth inhibition does the source give for N#CCC(=O)N/N=C(\c1ccccc1)C(c1ccccc1)C1(O)C(=O)Nc2c(Cl)ccc(Cl)c21 (stereo not given) here?
A: 11% (inactive)

Q: Which growth inhibition does the source give for CN(C)CCNCCCNc1c2ccccc2nc2cccc([N+](=O)[O-])c12 here?
A: -11% (inactive)

Q: For CCC[CH2][Ge]([CH2]CCC)([CH2]CCC)[O]C(=O)C(O)c1ccccc1 (stereo not given), which growth inhibition is on record?
A: 24% (inactive)

Q: For COc1ccc(-c2cc(-c3cc(C)cc(Cl)c3O)nc3[nH]c(=S)[nH]c(=S)c23)cc1, which growth inhibition is on record?
A: 0% (inactive)

Q: With O=[N+]([O-])c1ccc(/C=C\c2ccc3c(c2)OCO3)c([N+](=O)[O-])c1 as the compound, how does the growth inhibition read?
A: -5% (inactive)

Q: With O=C1c2ccccc2N2OC3(N4CCCC4)CCCCC3C12c1ccccc1 (stereo not given) as the compound, how does the growth inhibition read?
A: -2% (inactive)

Q: With CC(C)OC(=O)NNc1cc(Cl)ccc1Cl as the compound, how does the growth inhibition read?
A: 19% (inactive)

Q: Which growth inhibition does the source give for Cc1oc2ccccc2c(=O)c1Cn1nnc2ccccc21 here?
A: 0% (inactive)

Q: For CC1(C)OC(=O)C(=Cc2ccc([N+](=O)[O-])s2)C(=O)O1, which growth inhibition is on record?
A: -8% (inactive)

Q: For CCN(CC)CCCNc1ccc([N+](=O)[O-])c2nc3ccc(OC)cc3c(NCCCN(CC)CC)c12, which growth inhibition is on record?
A: -7% (inactive)

Q: Which growth inhibition does the source give for COc1cccc(/C=C2\S/C(=N/Nc3nc(-c4ccc([N+](=O)[O-])cc4)cs3)NC2=O)c1O here?
A: 62% (inactive)

Q: Which growth inhibition does the source give for OC(Cc1cccc2ccccc12)CN1CCC(c2ccccc2)CC1 (stereo not given) here?
A: 54% (inactive)

Q: Which growth inhibition does the source give for C1=CCN([B-](c2ccccc2)[C+]2CCCCC2)C=C1 here?
A: 4% (inactive)

Q: With O=[N+]([O-])c1cc[n+]([O-])c(Cl)c1 as the compound, how does the growth inhibition read?
A: -8% (inactive)

Q: For CCCNC(=O)OCc1c(COC(=O)NCCC)c(-c2ccc(Cl)c(Cl)c2)n2c1CCC2, which growth inhibition is on record?
A: -24% (inactive)

Q: With CC1(C)CC(=O)C(C(=O)Nc2cccs2)=C(O)C1 as the compound, how does the growth inhibition read?
A: 41% (inactive)

Q: For O=C(NO)c1coc2ccccc2c1=O, which growth inhibition is on record?
A: -2% (inactive)

Q: With COc1ccc(C(C)c2cc3c(cc2OCC(C)=O)OCO3)cc1 (stereo not given) as the compound, how does the growth inhibition read?
A: 17% (inactive)

Q: With O=S(=O)(c1ccccc1)N1CN2CN(C1)CN(S(=O)(=O)c1ccccc1)C2 as the compound, how does the growth inhibition read?
A: -25% (inactive)

Q: Which growth inhibition does the source give for CC1=NN(C(=O)c2ccccc2O)C(=O)/C1=C/c1ccco1 here?
A: 91% (active)

Q: For O=C1C=C(Br)C(=O)c2ccccc21, which growth inhibition is on record?
A: 99% (active)

Q: Which growth inhibition does the source give for C[N+](C)([O-])CCCNc1c2ccccc2nc2cccc([N+](=O)[O-])c12 here?
A: 15% (inactive)

Q: Which growth inhibition does the source give for Cc1cccc2c(NCCCN(C)C)c3c([N+](=O)[O-])ccc(C)c3nc12 here?
A: 16% (inactive)

Q: For OC1(c2ccccc2)C2CC=CC2C1(c1ccccc1)c1ccccc1 (stereo not given), which growth inhibition is on record?
A: -9% (inactive)

Q: Which growth inhibition does the source give for C[n+]1c(-c2ccc(/C=N/NC(=O)c3ccc(C(=O)N/N=C/c4ccc(-c5cn6ccccc6[n+]5C)cc4)cc3)cc2)cn2ccccc21 here?
A: 13% (inactive)

Q: Which growth inhibition does the source give for CCN(CC)CCC(=O)Nc1ccc2sc3ccccc3c(=O)c2n1 here?
A: -3% (inactive)

Q: Which growth inhibition does the source give for O=[N+]([O-])c1ccc2nc(=S)[nH]n2c1 here?
A: -5% (inactive)

Q: For O=C(c1ccccc1)[C@H]1Nc2ccc(Cl)cc2[C@H]2OCCC[C@@H]12, which growth inhibition is on record?
A: 34% (inactive)

Q: With COc1cc([N+](=O)[O-])c2ncccc2c1Br as the compound, how does the growth inhibition read?
A: -16% (inactive)

Q: With O=S(=O)(c1cccc(C(F)(F)F)c1)N1c2ccccc2-n2cccc2C1c1cccnc1 (stereo not given) as the compound, how does the growth inhibition read?
A: 62% (inactive)

Q: For CC(C)(C)OC(=O)NCCCCC(NC(=O)C(Cc1c[nH]c2ccccc12)NC(=O)OCC1c2ccccc2-c2ccccc21)C(=O)O (stereo not given) (Fmoc-Trp-Lys(Boc)-OH; configuration not given here), which growth inhibition is on record?
A: -1% (inactive)
